FAS-TE inh – FAS thioesterase domain inhibitors, primary screen, biochemical, fluorescence intensity, uHTS | recombinant FAS-TE, OMFH fluorogenic substrate, fluorescence endpoint | actives 0.67% (n = 360,000) | Fatty acid synthase (Homo sapiens), P49327 | inhibition, % at 15 µM;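 active = compounds whose normalised, plate-corrected inhibition of enzyme fluorescence in the single-dose primary screen is 50% or more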
MPTP inh – mitochondrial permeability transition pore inhibitors, primary screen, biochemical, isolated mouse mitochondria, absorbance; Ca2+ swelling absorbance, 30 min; inhibition, % at 10 µM; actives 1.4% (n = 360,000);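 active = inhibition of 50% or more, scaled per plate between neutral and stimulator controls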
NR3A LBD binder – binders of NR3A ligand-binding domain, primary screen, biophysical, differential scanning fluorimetry, uHTS | Tm shift relative to glycine control, % at 25 µM | NR3A LBD differential scanning fluorimetry, Tm shift; 0% = protein alone, 100% = glycine-bound protein | actives 2.5% (n = 340,000) | AID 1259313, 2017;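 active = melting temperature shift of at least 10% of the positive control shift, at one fixed dose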
MIN6 prolif – inducers of MIN6 beta-cell proliferation, primary screen, ATP luminescence, uHTS; proliferation, % at 10 µM; AID 2380, 2010; actives 0.29% (n = 330,000); MIN6 cells proliferation, ATPlite luminescence, 48 h; cells starved in 0.2% serum; 100% = growth in 10% serum;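 active = compounds whose signal lies at least 3.5 SD above the mean of all wells on their plate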
pCIP destab – p/CIP-EGFP fusion destabilizers, primary screen, fluorescence, F442A cells | 16 h | AID 1984, 2009 | decrease of EGFP signal, % at 10 µM | Q05BA5 | actives 0.01% (n = 290,000);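 active = EGFP signal decrease of at least 30% at 10 µM or well 3 SD below plate mean, unless failing retest; inactive = the rest, including hits failing retest or dose response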
MPTP counter – fluorescence retest of MPTP screen hits in isolated mitochondria, single concentration; membrane potential, Rhodamine 123 fluorescence; actives 78% (n = 5,000); shares compounds with MPTP inh; inhibition, % at 10 µM; in the data active = inhibition above about 22%
MPTP abs DR – mitochondrial permeability transition pore inhibitors, dose response, biochemical, absorbance, uHTS hits | IC50, µM | isolated mitochondria swelling | actives 58% (n = 780) | shares compounds with MPTP inh; in the data active = IC50 below about 20 µM
MPTP cs DR – fluorescent counter-screen in isolated mitochondria, dose response, counter-screen for MPTP inhibitor project, biochemical, fluorescence, uHTS hits | actives 49% (n = 780) | shares compounds with MPTP inh | isolated mitochondria counterscreen, fluorescence read-out | IC50, µM | AID 651564, 2012; in the data active = IC50 below about 80 µM
Each line names hits and unclear results; the compound was inactive in the other large screens (follow-up assays come after a bar, where shown); ! = not confirmed by another sample. In the library only some 4.1% were active in any assay of this set; here they are far more common.

CN1CCN(NC(=O)Nc2cc(Cl)cc(Cl)c2)CC1	MPTP inh 90 | MPTP counter 91
Fc1ccc(NC(=S)Nc2cccc3ccccc23)cc1F	MPTP inh 81.3 | MPTP counter 98.0
CCc1ccc(CCC(=O)Nc2ccc(Br)cc2)o1	none
Cc1ccc(OC(C)C(=O)Nc2ccncc2)cc1 (stereo not given)	none
O=C(O)CN1C(=O)/C(=C\c2cn(-c3ccccc3)nc2-c2ccccc2)SC1=S	none
CCOc1cc(CNCCc2ccc(S(N)(=O)=O)cc2)ccc1OCc1ccccc1	MPTP inh 105 (no result: MIN6 prolif) | MPTP counter 41
O=c1c(Cc2ccccc2)c(O)c2cccc3c4c(n1c23)CCCC4	MPTP inh 66 | MPTP counter 80
Clc1ccc(NCc2cccnc2)cc1	none
Cc1ccc(NS(=O)(=O)c2ccc(C3CCCCC3)cc2)cc1	MPTP inh 73 | MPTP counter 78
N#C/C(=C\c1ccc(Sc2ccc(Cl)cc2)o1)c1nc2ccccc2[nH]1	MPTP inh 106, NR3A LBD binder 15 (no result: MIN6 prolif) | MPTP counter 69
Cc1ccc(C)c(N(CC(=O)NCc2ccccc2)C(=O)c2csnn2)c1	none
COc1ccc(OCCCCc2c(C)n[nH]c2C)cc1	MPTP inh 51 (no result: pCIP destab) | MPTP counter 36
O=c1ccc(-c2ccccc2)nn1Cc1ccc(Cl)cc1	none (no result: MIN6 prolif, pCIP destab)
O=C(CSc1ccc([N+](=O)[O-])cc1)Nc1cccc(S(=O)(=O)Nc2ccccc2F)c1	MPTP inh 87, NR3A LBD binder 24 | MPTP counter 68
CC(C)C1Nc2c(O)cc(Cl)c([N+](=O)[O-])c2C2C=CCC21 (stereo not given)	MPTP inh 92 (no result: MIN6 prolif) | MPTP counter 78
COC(=O)c1cc(NC(=O)Nc2ccccc2)ccc1Cl	MPTP inh 76, NR3A LBD binder 39 | MPTP counter 83
O=C(NNC(=O)c1cccc(S(=O)(=O)N2CCc3ccccc32)c1)c1ccccc1	MPTP inh 100 (no result: MIN6 prolif) | MPTP counter 83
O=C(Cc1ccc(Cl)cc1)Nc1cccc(S(=O)(=O)Nc2ccccc2F)c1	MPTP inh 60 | MPTP counter 64
O=C(NNC(=S)Nc1ccc(Cl)cc1Cl)c1ccc(N2CCOCC2)c([N+](=O)[O-])c1	MPTP inh 98, NR3A LBD binder 24 | MPTP counter 63
N#C/C(=C/c1ccc(N2CCOCC2)o1)c1nc2ccccc2[nH]1	none
Nc1ncnc2c1ncn2[C@@H]1O[C@H](CNCc2ccc(-c3cc(C(F)(F)F)ccc3Cl)o2)[C@@H](O)[C@H]1O	none (no result: MIN6 prolif, pCIP destab)
COC(=O)Cn1c(CN2CCC(Cc3ccccc3)CC2)nc2c1c(=O)n(C)c(=O)n2C	MPTP inh 56 | MPTP counter 103
CCCN1CCC(C)(C(=O)Nc2cccc(OC(C)C)c2)C1 (stereo not given)	none (no result: NR3A LBD binder, MIN6 prolif, pCIP destab)
O=C(CN(CCc1ccccc1)C(=O)CNS(=O)(=O)c1ccc(F)cc1)NCc1ccco1	none
O=C(NNC(=S)Nc1ccc(Cl)cc1)c1ccccc1OC(F)F	MPTP inh 73 | MPTP counter 86
Nc1nc(Cl)cc(N2CCC(c3cc(-c4ccc(Cl)cc4)n[nH]3)CC2)n1	MPTP inh 98, NR3A LBD binder 17 | MPTP counter 90
O=C(c1ccc(-c2ccccc2)c(F)c1)C1CCCN(C(=O)c2cncs2)C1 (stereo not given)	MPTP inh 52 | MPTP counter 52
COc1ccc(-c2csc(C(C)(O)c3cccnc3)n2)cc1 (stereo not given)	none (no result: NR3A LBD binder, MIN6 prolif, pCIP destab)
COc1ccc2cc3c(N)nn(C(=O)c4ccccc4[N+](=O)[O-])c3nc2c1	none
Cc1cc(OCC(=O)Nc2ccncc2)cc(C)c1Cl	MPTP inh 93.5 | MPTP counter 84.0
COc1cc(CN2C[C@@H](CO)O[C@@H](n3cnc4c(NC(C)C)ncnc43)C2)cc(OC)c1OC	none (no result: NR3A LBD binder, MIN6 prolif, pCIP destab)
CC(C)N1CCC1(C)C(=O)Nc1nccc2cccnc12 (stereo not given)	none (no result: NR3A LBD binder, MIN6 prolif, pCIP destab)
Cc1nnc2n(-c3ccccc3)c(=O)c3c4c(sc3n12)COC(C(C)C)C4 (stereo not given)	none
O=C(NC(Cc1ccccc1)c1nc2ccccc2[nH]1)c1cccc([N+](=O)[O-])c1 (stereo not given)	MPTP inh 65 | MPTP counter 65
Cc1ccc(NC(=S)NCc2ccccc2)cc1S(=O)(=O)N1CCCCC1	MPTP inh 75 | MPTP counter 75
CCC(=O)Nc1ccc(C(=O)NCc2ccccn2)cc1	none
COc1cc([N+](=O)[O-])c(OC)cc1SCc1n[nH]c(=S)n1-c1ccc(F)cc1	none
C(=NN1CCCCCC1)c1ccc2c(c1)OCO2	none (no result: MIN6 prolif, pCIP destab)
CC(C)c1ccc(C(=O)OCC(=O)Nc2cccc(S(=O)(=O)NC3=NCCC3)c2)cc1	none (no result: NR3A LBD binder, MIN6 prolif, pCIP destab)
COc1cc(/C=C(\C#N)c2nc3ccccc3[nH]2)ccc1Oc1ccc([N+](=O)[O-])cn1	MPTP inh 78 | MPTP counter 55
CC(C)C[C@H]1COc2cccc(N(C)CCO)c2S(=O)(=O)N1	none (no result: NR3A LBD binder, MIN6 prolif, pCIP destab)
Cc1ccccc1/C=N/Nc1ccnc2cc(Cl)ccc12	MPTP inh 99 (no result: MIN6 prolif) | MPTP counter 91
O=C(Nc1ccc(Oc2ccccc2)nc1)[C@H]1O[C@@H](n2ccc(=O)[nH]c2=O)[C@H](O)[C@@H]1O	none (no result: NR3A LBD binder, MIN6 prolif, pCIP destab)
CCCCC/C=N/NC(=O)c1[nH]c2ccc([N+](=O)[O-])cc2c1C	MPTP inh 76 | MPTP counter 73
N#CCC(CNc1ncc(C(F)(F)F)cc1Cl)OC(=O)c1c(F)cccc1F (stereo not given)	none (no result: pCIP destab)
CC(O)(c1ccccc1)c1nc(-c2ccncc2)cs1 (stereo not given)	none (no result: NR3A LBD binder, MIN6 prolif, pCIP destab)
Cc1cccc(COCC(CC(C)C)N2CCN(C(=O)c3ccc(C(F)(F)F)cc3)CCC2=O)c1 (stereo not given)	none
COc1ccccc1NC(=O)/C=C/c1cc([N+](=O)[O-])ccc1OC(F)F	none
O=C(Nc1nnc(-c2ccccc2)o1)c1nc2ccccc2s1	MPTP inh 63 | MPTP counter inactive | MPTP abs DR 8.4 | MPTP cs DR 78
COc1ccc(CNCCC(c2ccc(F)cc2)c2ccc(OC)cc2)cc1 (stereo not given)	MPTP inh 56 | MPTP counter inactive
O=C(CCc1nc2ccccc2c(=O)[nH]1)Nc1cc(C(F)(F)F)ccc1N1CCCC1	none (no result: pCIP destab)
CCOC(=O)COn1c(-c2cccc(Cl)c2)nc2ccc([N+](=O)[O-])cc21	MPTP inh 57 | MPTP counter 81
Cc1ccc(NC(=O)CCN2C(=O)C3C4CCC(C4)C3C2=O)cc1[N+](=O)[O-] (stereo not given)	none
C(=C\c1nc(N2CCCCCC2)c2ccccc2n1)/c1ccccc1	MPTP inh 65 | MPTP counter 93

Screening data as filed in PubChem BioAssay.
